High-throughput results from PubChem.
Compounds with a hit are over-represented: about 1.2% of the library has one in this group of screens.
Tb PFK block = qHTS Assay to Find Inhibitors of T. brucei phosphofructokinase; ATP-dependent 6-phosphofructokinase (Trypanosoma brucei brucei), O15648; T. brucei PFK, ADP-Glo luminescence; Potency, µM (titrated, usually from 57.5 µM), for inactives: at the highest dose activity, negative = inhibition, usual class: inhibitors; 330,000 tested, 0.17% active; AID 485367, 2010; active = well fitted inhibition curve with a large enough effect;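 also: potency is read from the fitted curve at half-maximal effect; 0% = uninhibited 1x PFK enzyme wells and -100% = no-enzyme wells; nearly all actives have a fitted effect of over 60% in size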
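PFK 1.25 nM, F6P 0.5 mM, ATP 0.1 mM, 0.1 M TEA pH 8.0, 5 mM MgCl2, 0.01% Tween20, 0.1% BSA; 45 min RT. ADP-Glo readout. qHTS titration up to 57 uM; curves fitted, compounds curve-classed.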
KCNH2 3.1 block = qHTS for Inhibitors of KCHN2 3.1: Mutant qHTS; Potassium voltage-gated channel subfamily H member 2, brain isoform KCNH2 3.1 (human); U2OS KCNH2 3.1, thallium flux FluxOr; active compounds read low; activity change, % (tested at about 1.8 µM); 340,000 tested, 0.95% active; AID 720553, 2013;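 active = maximum activity change below -70%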;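 also: thallium influx rate constant from kinetic fluorescence after stimulation buffer; % is scaled to controls: 0 for no effect and ±100 for the full control effect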
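Channel expression came from 3.1 mutant virus (1.77 x 10^8 /mL) applied to suspended U2OS cells for 4 h. Flux was tracked with FluxOr dye plus Red40 quencher, and kinetic rate constants normalized to controls.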
PTAP TSG101 blk = qHTS Assay for Iinhibitors of HIV-1 Budding by Blocking the Interaction of PTAP/TSG101. 340,000 tested, under 10 active. Fluorescence polarization, FITC-PTAP peptide / Tsg101 binding. Tumor susceptibility gene 101 protein (Homo sapiens), Q99816. Potency, µM (top dose mostly 115 µM), for the others: at the highest dose activity change, negative = inhibition, hits mostly inhibitors; active = well fitted inhibition curve with a large enough effect in the main read-out, with a control signal flat, not every such curve was filed as active; also: potency is read from the fitted curve at half-maximal effect; % of control where 0% means no effect
Target sequence (Q99816 whole entry, looked up): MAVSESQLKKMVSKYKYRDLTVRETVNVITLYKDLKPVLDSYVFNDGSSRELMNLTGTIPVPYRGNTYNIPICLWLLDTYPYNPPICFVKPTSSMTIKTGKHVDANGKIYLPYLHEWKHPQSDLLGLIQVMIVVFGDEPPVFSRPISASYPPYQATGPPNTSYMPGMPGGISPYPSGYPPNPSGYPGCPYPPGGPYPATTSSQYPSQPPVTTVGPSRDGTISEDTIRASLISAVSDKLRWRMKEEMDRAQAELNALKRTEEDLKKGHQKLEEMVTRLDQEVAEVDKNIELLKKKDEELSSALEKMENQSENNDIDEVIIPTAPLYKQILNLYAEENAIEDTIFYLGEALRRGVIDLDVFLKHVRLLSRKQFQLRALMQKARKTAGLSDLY
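Tsg101 binding domain (10 uM final) was mixed with compound and a FITC-labeled PTAP peptide (50 nM final) in HEPES pH 7.5 buffer with NaCl, Tween 20, EDTA and TCEP; fluorescence polarization was read after 20 min at r.t.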
KCNH2 WT inh = qHTS for Inhibitors of KCHN2 3.1: Wildtype qHTS. Voltage-gated inwardly rectifying potassium channel KCNH2 (Homo sapiens), Q12809. U2OS, BacMam KCNH2, thallium flux FluxOr; active compounds read low. activity change, % at 1.84 µM. 340,000 tested, 0.37% active. AID 720551, 2013;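 active = maximum activity change below -70%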; also: % is scaled to controls: 0 for no effect and ±100 for the full control effect
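U2OS cells transduced with wild-type KCNH2 virus are loaded with FluxOr dye for 45 min, and thallium flux is measured in kinetic reads before and after stimulation buffer. Rate constants are normalized to DMSO controls.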
The depositor's hits bear a star; u = inconclusive; x = no result given.

SMILES	Tb PFK block	KCNH2 3.1 block	PTAP TSG101 blk	KCNH2 WT inh
Cc1nc2c(C)cccn2c1C(=O)c1ccccc1	u	-84*	-4%	-5
Cc1ccc(NC(=O)CN2CCN(Cc3ccccc3)CC2)c(Br)c1	-14%	-87*	0%	-39
COC(=O)c1ccc(Cn2cnc3c(cnn3-c3ccc(F)cc3)c2=O)o1	-2%	1	-3%	-1
CCN(Cc1nc2ccccc2c(=O)[nH]1)C(=O)c1cccc(S(=O)(=O)N2CCc3ccccc32)c1	0%	7	-9%	-2
Cc1ccc(N(CC(O)CN2CCCCC2)S(=O)(=O)c2ccccc2)cc1 (stereo not drawn)	2%	u	-6%	25
NC1=NC(c2ccccc2C(F)(F)F)N(c2ccc(F)c(Cl)c2)C(N)=N1 (stereo not drawn)	u	-3	-7%	-1
O=C(Nc1cccc(-c2cccc(F)c2)c1)C1CCN(Cc2ccc(CO)o2)CC1	0%	-13	1%	8
CCOc1cnn(Cc2ccccc2)c(=O)c1SCc1ccccc1	5%	36	-2%	6
CCN1C(=NCCc2c[nH]c3ccccc23)N[C@@H](c2ccccc2)C(C(=O)OC)=C1C	2%	x	x	x
Cc1ccc(C)c(N2CCN(C(=O)c3cc4ccccc4oc3=O)CC2)c1	-4%	24	-3%	1
Nc1ccn([C@@H]2O[C@H](CNCc3cnc(N4CCOCC4)s3)[C@@H](O)[C@H]2O)c(=O)n1	x	5	x	-6
CCc1ccc(NC(=O)COC(=O)/C(=C/c2ccccc2OC)c2ccccc2)cc1	0%	-24	1%	10
CCOC(=O)N1CCC(NC(=O)CCN2C(=O)COc3ccccc32)CC1	u	-1	-5%	-253*
CCc1ccc(CN2CCCC(CNS(=O)(=O)c3ccc(OC)cc3)C2)cc1 (stereo not drawn)	-6%	-71*	0%	-26
CCOC(=O)c1c(S(=O)(=O)NCC(=O)Nc2ccc(OC)cc2)c(C)n(C)c1C	-6%	-162*	-2%	-1
COc1ccc(CCNC(=O)c2ccc(CN3CCC(Cc4ccccc4)CC3)cc2)cc1OC	1%	-93*	-2%	-23
CCN(CC)CCCN(C(=O)c1ccc(Br)cc1)c1nc(-c2ccc(OC)cc2)cs1	0%	-109*	-13%	-135*
O=C(c1ccc(-c2cccc(Cl)c2)o1)N1CCN(c2ccc([N+](=O)[O-])cc2)CC1	-3%	-101*	-1%	u
COc1ccc(CN2CCC(CO)(CCOc3ccccc3)CC2)c(OC)c1C	-3%	u	1%	-14
O=C(Cc1ccc([N+](=O)[O-])cc1)N1CCN(c2ccc([N+](=O)[O-])cc2)CC1	-16%	-91*	-1%	u
CCOc1ccccc1N(CC(=O)Nc1cccnc1)S(C)(=O)=O	5%	-86*	-2%	-2
O=C(CN(c1ccccc1Cl)S(=O)(=O)c1ccccc1)N/N=C/c1ccccc1C(=O)O	0%	-2	-11%	7
Cc1ccc(NC(=O)CNC(=O)C2CCCCC2)nc1	6%	3	-7%	-4
CC(C)CN(CC(C)C)C(=O)COn1nnc2ccc(S(=O)(=O)N3CCOCC3)cc21	2%	5	-4%	-5
Cc1cc(C)nc(SCNC(=O)c2ccc(Cl)cc2)n1	-9%	-101*	-6%	-9
SMILES	Tb PFK block	KCNH2 3.1 block	PTAP TSG101 blk	KCNH2 WT inh
Cc1c(C(=O)NCCSCc2ccco2)cccc1[N+](=O)[O-]	-1%	8	-2%	-4
CCn1c(CN2CCN(Cc3ccc(C)cc3)C(CCO)C2)nc2ccccc21 (stereo not drawn)	9%	-98*	-6%	-25
CCN1C(=O)C(CC(=O)Nc2ccccc2)S/C1=N\c1ccccn1 (stereo not drawn)	-6%	-5	2%	-2
Cc1ccc(SC[C@H](c2ccccc2)N2CCN(CCc3ccccc3)CCC2=O)cc1	-1%	-114*	0%	-142*
Cc1ccccc1C(=O)NC(CC(C)C)C(=O)NN1C(=O)c2ccccc2C1=O (stereo not drawn)	-1%	2	-2%	-3
Nc1ccccc1S(N)(=O)=O	0%	-11	2%	-3
CCN(CC)C(=S)SCC(=O)c1ccc(Br)cc1	1%	8	-1%	-15
CN(Cc1ccccc1)S(=O)(=O)c1cccc2cccnc12	4%	20	-7%	-76*
CC(C)C(=O)Nc1nnc(SCC(=O)NCC2CCCO2)s1 (stereo not drawn)	5%	-85*	-9%	-6
CC(C)N(C)CCOC(=O)C1COc2ccccc2O1 (stereo not drawn)	-2%	-204*	-3%	1
OCC1(CCc2ccccc2)CCN(C/C=C/c2ccccc2)CC1	1%	-107*	2%	-135*
CCC(Sc1nc2cc3c(cc2c(=O)n1Cc1ccco1)OCO3)C(=O)Nc1cccc(OC)c1 (stereo not drawn)	-4%	-87*	2%	u
CCOC(=O)C1(CC2CC2)CCN(Cc2cc(Cl)c(O)c(OC)c2)CC1	4%	-1	-1%	9
NS(=O)(=O)c1ccc(CCNC(=O)CNCCc2ccccc2)cc1	2%	2	0%	21
C(=N\N=C\c1cccs1)/c1cccs1	1%	-1	-2%	-1
CCC(C)c1ccc(OCC(=O)Nc2ccc3c(c2)C(=O)NC3=O)cc1 (stereo not drawn)	-8%	-8	1%	5
O=C(Nc1ccc(CN2CCCCC2)cc1)Nc1ccc(Br)cc1Cl	6%	-110*	-1%	u
CCOC(=O)N1CCN(Cc2nc(N)nc(Nc3ccc(Oc4ccccc4)cc3)n2)CC1	0%	-89*	-1%	-32
O=C(C[C@@H]1C/C=C\C[C@H](Cc2ccc(F)cc2)C(=O)OCCNC1=O)NCCO	5%	2	0%	7
CCC(C)n1c(S(=O)(=O)O)nc2ccccc21 (stereo not drawn)	-2%	-12	-9%	-184*
COc1ccc(C(=O)C(C)[n+]2ccc(C)c3ccccc32)cc1[N+](=O)[O-] (stereo not drawn)	1%	-6	-4%	-140*
Nc1nc(CSC(=S)N2CCOCC2)nc(Nc2ccc(F)cc2)n1	0%	-115*	0%	-2
OCCNCc1c(OCc2ccc(Cl)cc2)ccc2ccccc12	-4%	-105*	-1%	-128*
COc1ccc(N2CCN(C(=O)c3ccc(CNS(=O)(=O)c4ccc(C)cc4)cc3)CC2)cc1	-1%	-3	-2%	10
